# ± gives the standard deviation of the averaged measurements.
# Tested on: Drosophila virilis antennal basiconic sensillum AB5
# Test: odor-evoked OSN spike response (post minus pre-stimulus); higher = stronger neuronal excitation
# Settings: odor dilution: 10^-4
# Procedure: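 Single sensillum recordings from antennal basiconic sensilla of D. virilis. A 500 ms pulse of odorant (10^-4 in mineral oil or DMSO) was delivered; the response is the change in spike frequency between the 1 s pre- and post-stimulus windows (spikes/s).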
row,Structure (SMILES),odor-evoked OSN spike response
1,CC(=O)OC/C=C(\C)CCC=C(C)C [geranyl acetate],81 ± 11 spikes/s
2,COC(=O)c1ccccc1 [methyl benzoate],49.2 ± 8.7 spikes/s
3,"COc1cccc(OC)c1O [Phenol, 2,6-dimethoxy- (powder)]",54 ± 20 spikes/s
4,CCCCCOC(C)=O [pentyl acetate],65.7 ± 11 spikes/s
5,CC(=O)c1ccccc1 [Acetophenone],65.7 ± 8.1 spikes/s

# Reference: the supplement of paper PMC10477191
